Assay results reported in PubChem BioAssay (NCATS).
“And” between values parts separate entries of the source, which are not always exact repeats. Equal entries are not always repeated. Records with an inconclusive call do not appear. A call without a number means that no potency is given here. The source made the active and inactive calls. Calls come from the whole dose curve; as a rule, active = well fitted curve in the direction sought with a large enough effect; inconclusive = small, poorly fitted or top-dose-only effect, or another doubt; inactive = no such curve, though single readings can be large; an effect the other way counts as inactive or inconclusive.

Legend:
[1] = target: Cytochrome P450 3A7 (Homo sapiens) (UniProt P24462); experiment: Cytochrome P450 family 3 subfamily A member 7 (CYP3A7) small molecule antagonists: luciferase biochemical qHTS assay (AID 1963596); note: nearly all actives have a fitted effect of over 40% in size
Procedure, shortened: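 P450-Glo luminescent assay: CYP3A7 enzyme converts a proluciferin substrate to luciferin, detected by luciferase reagent; light proportional to activity. Compounds in DMSO preincubated 10 min with enzyme-substrate mix at room temperature, then NADPH regeneration added for 1 h.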

[2] = Viability qHTS for spleen associated tyrosine kinase inhibitor (SYKi) naive MV4-11 cells (AID 1963823); note: nearly all actives have a fitted effect of over 40% in size
Procedure, shortened: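 SYK inhibitor-naive MV4-11 cells, 500 per well, exposed to compounds for 72 hr at 37 C, 5% CO2. Viability read as CellTiter-Glo luminescence after 10 min at room temperature.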

[3] = Viability qHTS for spleen associated tyrosine kinase inhibitor (SYKi) drug resistant MV4-11 cells (AID 1963824); note: nearly all actives have a fitted effect of over 35% in size
Procedure, shortened: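 CellTiter-Glo luminescence, read 10 min after reagent addition, reports viability after a 72 hr compound exposure. Cells are an MV4-11 line made resistant to SYK inhibition, seeded at 500 per well onto compound-containing plates.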
Potency is the fitted concentration of half-maximal effect.

Chain of Cytochrome P450 3A7 (Homo sapiens) (P24462 whole entry, looked up): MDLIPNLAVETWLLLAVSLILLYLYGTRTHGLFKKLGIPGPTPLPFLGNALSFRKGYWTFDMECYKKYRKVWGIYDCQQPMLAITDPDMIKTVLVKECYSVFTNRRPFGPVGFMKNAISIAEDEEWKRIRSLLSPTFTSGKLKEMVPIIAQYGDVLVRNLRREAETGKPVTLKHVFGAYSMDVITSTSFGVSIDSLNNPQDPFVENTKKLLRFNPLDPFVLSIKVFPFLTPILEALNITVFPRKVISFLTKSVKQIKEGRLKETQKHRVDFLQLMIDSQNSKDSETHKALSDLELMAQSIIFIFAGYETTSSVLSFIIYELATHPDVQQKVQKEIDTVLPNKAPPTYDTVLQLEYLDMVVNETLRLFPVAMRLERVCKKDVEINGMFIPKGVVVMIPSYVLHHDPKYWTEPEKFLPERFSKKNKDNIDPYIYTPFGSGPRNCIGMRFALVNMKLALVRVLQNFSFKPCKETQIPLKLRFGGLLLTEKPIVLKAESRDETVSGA

Row | SMILES | Potency [1] | Potency [2] | Potency [3] | activity change, negative = inhibition [1] | viability (% of control) [2] | viability, % of control [3]
1 | CCOC(=O)N1CCC(CN(Cc2ccc(Cl)cc2)Cc2ccc([N+](=O)[O-])s2)C1 (stereo not drawn) | inactive | 10.3 µM (active) | 16.4 µM (active) | – | – | –
2 | Cc1cc(Nc2ncc3cc(-c4c(Cl)cccc4Cl)c(=O)n(C)c3n2)ccc1F | inactive | 0.461 µM (active) | 0.517 µM (active) | – | – | –
3 | O=C(O)CC1CCC(c2ccc(NC(=O)c3nnc(Nc4ccc(F)c(F)c4)o3)cc2)CC1 (stereo not drawn) | inactive | inactive | inactive | – | – | –
4 | O=C(Nc1cccc(C(F)(F)F)c1)Nc1ccc(Br)cc1-c1nn[nH]n1 | inactive | inactive | inactive | – | – | –
5 | CCCc1cc2c(N3CCN(C4=NCC(C)(C)S4)CC3)ncnc2s1 | inactive | 8.2 µM (active) | 5.8 µM (active) | – | – | –
6 | Cn1cc(-c2cnn3c(N)c(Br)c([C@@H]4CCCNC4)nc23)cn1 | inactive | 0.417 µM (active) | 731 nM (active) and 468 nM (active) | – | – | –
7 | CCCCN(CCCC)CC(O)c1cc(Cl)cc2c1-c1ccc(Cl)cc1/C2=C/c1ccc(Cl)cc1 (stereo not drawn) | inactive | 20.9 µM (active) | 18.8 µM (active) | – | – | –
8 | COc1cccc(NC[C@@H](O)Cn2c3ccc(Br)cc3c3cc(Br)ccc32)c1 | inactive | 18.4 µM (active) | 16.4 µM (active) | – | – | –
9 | CNC(=O)c1cnn(-c2nc(N)c3ncn([C@@H]4O[C@H](CO)[C@@H](O)[C@H]4O)c3n2)c1 | inactive | inactive | inactive | – | – | –
10 | Cc1nc(C#Cc2ccnc(Cl)c2)c(C)n1-c1ccc(F)cc1 | inactive | 8.2 µM (active) | 8.2 µM (active) | – | – | –
11 | N#Cc1cc(F)cc(-c2nc(-c3ccccn3)no2)c1 | inactive | inactive | inactive | – | – | –
12 | CNC(=O)c1cc(Oc2ccc3nc(N[C@@H]4CCCC[C@H]4O)sc3c2)ccn1 | inactive | 13 µM (active) | 11.6 µM (active) | – | – | –
13 | c1cc(OCCCN2CCCCC2)ccc1CN1CCCCC1 | inactive | inactive | inactive | – | – | –
14 | CCCCC/C(C=O)=C\c1ccccc1 | inactive | inactive | inactive | – | – | –
15 | O=C(Cc1ccc(-c2ccccc2)cc1)NC1CCC1 | inactive | inactive | inactive | – | – | –
16 | O=C(NC1CCN(CC(F)(F)F)CC1)c1ccc(-c2cccc(F)c2)nc1 | inactive | inactive | inactive | – | – | –
17 | CCOC(=O)N1CCC(N2CCC[C@@H](NC(=O)c3ccccc3C)C2)CC1 | inactive | 16.4 µM (active) | 14.6 µM (active) | – | – | –
18 | FC(F)(F)Oc1ccc(-c2ccc3nnc(C(F)(F)F)n3c2)cc1 | inactive | inactive | inactive | – | – | –
19 | O=C(O)[C@H]1Cc2ccccc2CN1 | – | – | – | 2.34% [at 11.5 µM] (inactive) | 95.6% [at 4.97 µM] (inactive) | 101% [at 4.97 µM] (inactive)

Row | SMILES | Potency [1] | Potency [2] | Potency [3] | activity change, negative = inhibition [1] | viability (% of control) [2] | viability, % of control [3]
20 | CCNC(=O)Nc1ccc(-c2nc3c(c(N4CCOC[C@@H]4C)n2)CCN(c2ncccn2)C3)cc1 | inactive | 0.13 µM (active) | 0.164 µM (active) | – | – | –
21 | CN(C)CCCNc1nc(CN2CCN(C(c3ccc(Cl)cc3)c3ccc(Cl)cc3)CC2)nc2ccccc12 | inactive | 2.06 µM (active) | 3.26 µM (active) | – | – | –
22 | COc1ccc(-c2ccc(-c3cn(C(=O)N4CCCCC4c4ccccc4)nn3)cc2)cc1 (stereo not drawn) | inactive | inactive | 0.517 µM (active) | – | – | –
23 | CNC1CN(c2ccc3c(=O)c(C(=O)O)cn(-c4nccs4)c3n2)CC1OC (stereo not drawn) | – | 0.422 µM (active) | 0.376 µM (active) | 23% [at 11.5 µM] (inactive) | – | –
24 | COCCCNCC1COc2ccccc2O1 (stereo not drawn) | inactive | inactive | inactive | – | – | –
25 | O=C1N=C(N2CCOCC2)CN1c1ccc(Cl)cc1 | inactive | inactive | inactive | – | – | –
26 | N[C@@H](CC(=O)Nc1ccc(Oc2cc(F)c(F)cc2Br)cc1)C(=O)O | inactive | inactive | inactive | – | – | –
27 | CN(C)C/C=C/C(=O)Nc1cccc(C(=O)Nc2ccc(Nc3nccc(-c4cccnc4)n3)cc2)c1 | inactive | 0.184 µM (active) | 0.461 µM (active) | – | – | –
28 | Cc1onc(-c2ccccc2)c1C(=O)N[C@@H]1C(=O)N2[C@@H]1SC(C)(C)[C@@H]2C(=O)O | inactive | inactive | inactive | – | – | –
29 | COC(=O)c1ccc(N2CCN(C)CC2)c(NC(=O)c2cccc(OC)c2)c1 | inactive | inactive | inactive | – | – | –
30 | O=C(O)CCC(=O)O | inactive | inactive | inactive | – | – | –
31 | COc1cccc(OC)c1-c1ccc(C[C@H](NC(=O)c2c(Cl)cccc2Cl)C(=O)O)cc1 | inactive | inactive | inactive | – | – | –
32 | COc1cc(NS(=O)(=O)c2ccc(N)cc2)ncn1 | inactive | inactive | inactive | – | – | –
33 | C(#Cc1cccc(CN2CCOCC2)c1)CCN1CCCCC1 | inactive | inactive | inactive | – | – | –
34 | O=C(O)c1cccc(S(=O)(=O)N2CCc3ccccc3C2)c1 | inactive | inactive | inactive | – | – | –
35 | C[C@@H](NC(=O)C(=O)c1c[nH]c2ccc([N+](=O)[O-])cc12)c1ccccc1 | inactive | inactive | 4.11 µM (active) | – | – | –
36 | CCc1cc(CN2CC(C(=O)O)C2)sc1-c1noc(-c2ccc(Oc3ccccc3)cc2)n1 | inactive | inactive | inactive | – | – | –
37 | CN(C)CC(=O)Nc1ccc2[nH]c(=O)c3ccccc3c2c1 | inactive | 20.6 µM (active) | 20.6 µM (active) | – | – | –
38 | N[C@@H](CCNCc1ccc(Cl)cc1)C(=O)N1CCCCC1 | inactive | inactive | inactive | – | – | –

Row | SMILES | Potency [1] | Potency [2] | Potency [3] | activity change, negative = inhibition [1] | viability (% of control) [2] | viability, % of control [3]
39 | C=CC(=O)N1CCN(C(=O)c2cc(-c3cc(Cl)ccc3Cl)c(Cl)cc2OC)CC1 | inactive | 8.2 µM (active) | 6.51 µM (active) | – | – | –
40 | CC1(C)Oc2ncnc(N)c2N=C1c1ccc(C2CCC(CC(=O)O)CC2)cc1 (stereo not drawn) | inactive | inactive | inactive | – | – | –
41 | O=C(NCCCCN1CCN(c2cccc(Cl)c2Cl)CC1)c1cc2ccccc2s1 | 2.82 µM (active) | 23.1 µM (active) | 23.1 µM (active) | – | – | –
42 | O=C(COc1ccc(Cl)cc1)NC1CCC(NC(=O)COc2ccc(Cl)cc2)CC1 (stereo not drawn) | inactive | inactive | inactive | – | – | –
43 | COc1ccc(C2=N[C@@H](c3ccc(Cl)cc3)[C@@H](c3ccc(Cl)cc3)N2C(=O)N2CCNC(=O)C2)c(OC(C)C)c1 | inactive | 20.6 µM (active) | 10.3 µM (active) | – | – | –
44 | CC(C)C[C@@H](C(=O)N[C@@H](Cc1ccc(OCc2ccccc2)cc1)C(=O)NC(C)(C)C)N(C)Cc1ccc(C(C)(C)C)cc1 | inactive | inactive | 3.66 µM (active) | – | – | –
45 | CC(C)c1noc(C2CCN(c3ncnc(Nc4ccc(S(C)(=O)=O)cc4F)c3[N+](=O)[O-])CC2)n1 | inactive | inactive | inactive | – | – | –
46 | O=S(=O)(Cc1ccccc1)Nc1ccc(-c2ccc3c(cnn3-c3ccc(F)cc3)c2)c(C(F)(F)F)c1 | 12 µM (active) | 16.4 µM (active) | 20.6 µM (active) | – | – | –
47 | c1cc(-c2cc(C3CCNCC3)[nH]n2)ccn1 | inactive | inactive | inactive | – | – | –
48 | O=C(c1ccccn1)c1cnn2c(-c3ccncc3)ccnc12 | inactive | inactive | inactive | – | – | –
49 | CCCCc1ccc(C(=O)Nc2cc(-c3ccc(Cl)cc3)nn2-c2ccc(Cl)cc2)cc1 | inactive | inactive | inactive | – | – | –
50 | N[C@@H](CC(=O)N1CCn2c(nnc2C(F)(F)F)C1)Cc1[nH]nc2c(F)c(F)ccc12 | inactive | inactive | inactive | – | – | –
51 | CCCOc1ccccc1-c1nc2n[nH]nc2c(=O)[nH]1 | inactive | inactive | inactive | – | – | –
52 | O=C(Nc1ccc(N2CCC(C(=O)N3CCOCC3)CC2)cc1)c1cnc(Oc2ccccc2)nc1 | inactive | inactive | inactive | – | – | –
53 | CC#CC(=O)Nc1ccc2ncnc(Nc3cccc(Br)c3)c2c1 | inactive | 1.46 µM (active) | 1.46 µM (active) and 580 nM (active) | – | – | –
54 | COC(=O)[C@H](CC1C=NC=N1)NCC12CC3CC(CC(C3)C1)C2 (stereo partly drawn) | inactive | inactive | inactive | – | – | –
55 | O=C(O)[C@@H]1C[C@H]2C[C@@H](CCc3nn[nH]n3)CC[C@H]2CN1 | inactive | inactive | inactive | – | – | –
56 | CN(C)S(=O)(=O)c1ccc(NC(=S)N2CCC(C(O)(c3ccccc3)c3ccccc3)CC2)cc1 | inactive | 16.4 µM (active) | 18.4 µM (active) | – | – | –
